Laboratory results as given in PubChem BioAssay (NCI).
About 83,000 compounds went through this panel and 20% of them were active in at least one assay; those are over-represented in the sample as a whole.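 Cells were grown in 96-well plates and exposed to the test compound at a single concentration for 48 hours; results are reported as percent growth, with values below 10 considered active.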 The source made the active and inactive calls.

Key:
Assay in all cases: NCI-60 one-dose screen, 48 h (100 = growth as untreated, 0 = no growth, -100 = all killed)
Conditions in all cases: 10 µM unless noted
[1] = tested on: SR leukemia
[2] = tested on: RPMI-8226 leukemia
[3] = tested on: OVCAR-8 ovarian
[4] = tested on: OVCAR-5 ovarian
[5] = tested on: OVCAR-4 ovarian
[6] = tested on: SK-OV-3 ovarian
[7] = tested on: IGROV1 ovarian
[8] = tested on: OVCAR-3 ovarian
[9] = tested on: HS 578T breast
[10] = tested on: NCI/ADR-RES ovarian
[11] = tested on: T-47D breast
[12] = tested on: BT-549 breast
[13] = tested on: MDA-MB-435 melanoma
[14] = tested on: SW-620 colon
[15] = tested on: MCF7 breast
[16] = tested on: HCT-116 colon
[17] = tested on: HCC-2998 colon
[18] = tested on: KM12 colon
[19] = tested on: MDA-MB-468 breast

SMILES | growth [1] | growth [2] | growth [3] | growth [4] | growth [5] | growth [6] | growth [7] | growth [8] | growth [9] | growth [10] | growth [11] | growth [12] | growth [13] | growth [14] | growth [15] | growth [16] | growth [17] | growth [18] | growth [19]
COc1c(F)ccc(C(=O)Nc2ccc3nc(NC(=O)C4CCCN(S(=O)(=O)C5CC5)C4)sc3c2)c1F (stereo not given) | 10.3% (inactive) | 19% (inactive) | 36.4% (inactive) | 77.4% (inactive) | 38.5% (inactive) | 43.7% (inactive) | 69.3% (inactive) | 66.5% (inactive) | 17.6% (inactive) | 33.2% (inactive) | -5.4% (active) | -8.29% (active) | 39.5% (inactive) | 78.7% (inactive) | 15.2% (inactive) | 32.2% (inactive) | 59.8% (inactive) | 44% (inactive) | 3.58% (active)
O=C(CN1C(=O)/C(=C/c2ccccc2F)SC1=S)N1CCOCC1 | 27.9% (inactive) | 52.8% (inactive) | 93.4% (inactive) | 91.9% (inactive) | 73.7% (inactive) | 112% (inactive) | 100% (inactive) | 52.8% (inactive) | 104% (inactive) | 92% (inactive) | 61.4% (inactive) | 111% (inactive) | 94.1% (inactive) | 32.6% (inactive) | 35.3% (inactive) | 45.3% (inactive) | 116% (inactive) | 99.1% (inactive) | -7.25% (active)
CCCCCCCCc1ccc(S(=O)(=O)Nc2ccc(CC)cc2C(=O)O)cc1 | 96.7% (inactive) | 71.1% (inactive) | 95.1% (inactive) | 117% (inactive) | 96% (inactive) | 106% (inactive) | 97.4% (inactive) | 113% (inactive) | 103% (inactive) | 96% (inactive) | 76.6% (inactive) | 108% (inactive) | 101% (inactive) | 103% (inactive) | 86% (inactive) | 87.7% (inactive) | 113% (inactive) | 97.7% (inactive) | 82.2% (inactive)
O=C(COc1ccc(NC(=O)Nc2ccccc2)cc1)N=Nc1c(O)[nH]c2ccc([N+](=O)[O-])cc12 | 19.1% (inactive) | 53.9% (inactive) | -30.5% (active) | 61.2% (inactive) | 7.38% (active) | 56.7% (inactive) | 22.5% (inactive) | -76.9% (active) | -8.84% (active) | 113% (inactive) | -43.7% (active) | -42.6% (active) | -18.3% (active) | 4.08% (active) | -2.45% (active) | -55.9% (active) | -47.9% (active) | -62% (active) | -69.7% (active)
COc1cc2c3c(n(CCCN4CCC[C@@H]4CO)c(=O)c2cc1OC)-c1cc2c(cc1C3=O)OCO2 | -25.5% (active) | -28.4% (active) | -76.8% (active) | -98.7% (active) | -82.2% (active) | 27.1% (inactive) | -88.9% (active) | -94.4% (active) | -6.35% (active) | -67.4% (active) | 49.3% (inactive) | 34.9% (inactive) | -86.8% (active) | -77.8% (active) | -84.9% (active) | -59.1% (active) | -99.4% (active) | -98.2% (active) | -92.4% (active)
O=C(Nc1ccccc1)N1CCN(c2cc(-c3cn(-c4ccccc4)nc3-c3cccc(O)c3)ccn2)CC1 | 19.2% (inactive) | 32.5% (inactive) | 43.9% (inactive) | 106% (inactive) | 84.2% (inactive) | 98.1% (inactive) | 84% (inactive) | 98.2% (inactive) | 83.1% (inactive) | 23.7% (inactive) | 13.1% (inactive) | 67.3% (inactive) | 13.7% (inactive) | 87.5% (inactive) | 63.3% (inactive) | 65.7% (inactive) | 81.8% (inactive) | 39.5% (inactive) | 58.7% (inactive)
CN1C(=O)/C(=C/c2ccc(C(=O)Nc3ncc(Cc4ccc(Cl)cc4Cl)s3)cc2)SC1=S | 28.8% (inactive) | 36.3% (inactive) | 39.3% (inactive) | 46.3% (inactive) | 53.6% (inactive) | 53.3% (inactive) | 47.2% (inactive) | 12.9% (inactive) | 44.3% (inactive) | -11.8% (active) | 23.9% (inactive) | 31.6% (inactive) | -4.21% (active) | 45.1% (inactive) | 30.6% (inactive) | 29.6% (inactive) | 40.4% (inactive) | 15.5% (inactive) | -9.37% (active)
COc1ccc2[nH]cc(-c3cc(N)n4nc(-c5cn(C)c6ccccc56)cc4n3)c2c1 | 9.5% (active) | -18% (active) | -95.6% (active) | -85.9% (active) | -58.3% (active) | -84% (active) | -64.2% (active) | -43% (active) | -7.76% (active) | -45.3% (active) | -73.3% (active) | -75.2% (active) | -81% (active) | -46.1% (active) | -82.2% (active) | -85.9% (active) | -81.3% (active) | -69.9% (active) | -80.1% (active)
COc1ccc2oc(=O)c(C3(C)NC(=O)c4c(/C=C/C(=O)OC(C)(C)C)cccc4N3)cc2c1 (stereo not given) | 26.2% (inactive) | 28.5% (inactive) | 37.9% (inactive) | 60.9% (inactive) | 41.5% (inactive) | 51.2% (inactive) | 41.6% (inactive) | 55.4% (inactive) | 60% (inactive) | 36.6% (inactive) | 6.58% (active) | 3.69% (active) | 46.7% (inactive) | 63.8% (inactive) | 24.1% (inactive) | 30% (inactive) | 62.1% (inactive) | 47% (inactive) | 31.7% (inactive)
Cc1ccc([C@H]2C(C(=O)c3ccc(Cl)cc3)C3(N[C@@H]2c2ccccc2)C(=O)Nc2ccccc23)cc1 (stereo not given in full) | 23.3% (inactive) | 6.4% (active) | 66% (inactive) | 52.2% (inactive) | 49.4% (inactive) | 53.2% (inactive) | 59.4% (inactive) | 37.3% (inactive) | 60.3% (inactive) | 35.4% (inactive) | 14.3% (inactive) | 50.7% (inactive) | 26.8% (inactive) | 29.9% (inactive) | 16% (inactive) | 14% (inactive) | 23.7% (inactive) | 25.9% (inactive) | 1.9% (active)
CC(=O)c1c(N)c(C#N)cn1-c1ccc(Cl)cc1Cl | 90.8% (inactive) | 105% (inactive) | 98.2% (inactive) | 100% (inactive) | 106% (inactive) | 89.1% (inactive) | 96.5% (inactive) | 120% (inactive) | 110% (inactive) | 108% (inactive) | 95.1% (inactive) | 104% (inactive) | 102% (inactive) | 102% (inactive) | 100% (inactive) | 99.1% (inactive) | 114% (inactive) | 95.8% (inactive) | 97.1% (inactive)
O=C(N=Nc1c(O)[nH]c2ccc(Cl)cc12)c1ccc2nc(-c3ccccc3)[nH]c2c1 | 15.3% (inactive) | 70.1% (inactive) | 20.8% (inactive) | 106% (inactive) | 38.2% (inactive) | 91% (inactive) | 75.4% (inactive) | 109% (inactive) | 52.3% (inactive) | 90% (inactive) | 30.1% (inactive) | 109% (inactive) | 79.7% (inactive) | 17.8% (inactive) | 4.1% (active) | 59.4% (inactive) | 10.3% (inactive) | 91.2% (inactive) | -31.3% (active)
C#CCOc1cc(N(CC)CC)ccc1C(C(=O)NC(C)(C)C)N(C(=O)C1CCc2cc(F)ccc2O1)c1ccccc1F (stereo not given) | 16.3% (inactive) | 18% (inactive) | 31.7% (inactive) | 57.7% (inactive) | 43.4% (inactive) | 39.6% (inactive) | 54% (inactive) | 33.1% (inactive) | 68.7% (inactive) | 42.5% (inactive) | 30.2% (inactive) | 40.3% (inactive) | 35.9% (inactive) | 42.1% (inactive) | 16.6% (inactive) | 20.5% (inactive) | 73.2% (inactive) | 18.8% (inactive) | 25.5% (inactive)
COc1ccc(C(=O)/C=C/c2ccc(OCc3ccc(F)cc3)c(OC)c2)cc1OC | 7.52% (active) | 1.35% (active) | -7.27% (active) | 1.16% (active) | 17.3% (inactive) | 40.2% (inactive) | 17.5% (inactive) | 18.2% (inactive) | 84.7% (inactive) | 11% (inactive) | 26.8% (inactive) | -1.79% (active) | 7.77% (active) | 7.65% (active) | 7.56% (active) | 8.63% (active) | 16.8% (inactive) | 14% (inactive) | 8.91% (active)
CC(C)(C)OC(=O)/C=C/c1cccc2c1C(=O)NC(C)(c1cc3cc(Cl)ccc3oc1=O)N2 (stereo not given) | 8.86% (active) | 1.99% (active) | 39.1% (inactive) | 67.1% (inactive) | 43.9% (inactive) | 47.6% (inactive) | 44.7% (inactive) | 43.8% (inactive) | 65.1% (inactive) | 25.4% (inactive) | -3.39% (active) | 15.2% (inactive) | 62.2% (inactive) | 55.7% (inactive) | 17.5% (inactive) | 31.5% (inactive) | 52.9% (inactive) | 19.9% (inactive) | 11.6% (inactive)
